This passage reports inhibition and growth inhibition results from PubChem BioAssay.

The source made the active and inactive calls. No rule for the calls is given here.

One may read the inhibition as the change of the read-out against control, counted positive when it falls.

The target of one experiment is L-lactate dehydrogenase (Plasmodium falciparum (isolate CDC / Honduras)) (UniProt Q27743). The experiment is described as follows: PfLDH activity inhibition – cell lysate, 3D7 strain, counter-screen for P. falciparum growth inhibition project (AID 2304).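 Also: 0% = vehicle and 100% = reference inhibitor.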 Conditions: P. falciparum 3D7 crude extract, LDH APAD/NBT absorbance; at 2 µM; active compounds read high. On the technique in general: Counterscreens check selectivity or assay interference.
Chain of L-lactate dehydrogenase (Plasmodium falciparum (isolate CDC / Honduras)) (Q27743 whole entry, looked up): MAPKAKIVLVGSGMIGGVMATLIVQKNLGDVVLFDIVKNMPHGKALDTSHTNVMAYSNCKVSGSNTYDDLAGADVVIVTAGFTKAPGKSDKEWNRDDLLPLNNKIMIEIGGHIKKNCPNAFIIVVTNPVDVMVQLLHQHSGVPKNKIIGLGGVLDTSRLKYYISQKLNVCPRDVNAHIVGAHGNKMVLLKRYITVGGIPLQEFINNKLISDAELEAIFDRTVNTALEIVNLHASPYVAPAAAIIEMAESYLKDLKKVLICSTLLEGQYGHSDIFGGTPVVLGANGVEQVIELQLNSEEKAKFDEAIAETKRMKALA
Take `COc1cc(C=C(C2=NC(=O)CS2)c2nc3cccnc3n2C)ccc1O`: the inhibition was -7% (inactive).
Consider `Nc1ccc(-c2nc3cc(C4=N[C@H]5CCCC[C@H]5N4)ccc3o2)cc1[N+](=O)[O-]`, for which the inhibition is 1% (inactive).
Take `O=[N+]([O-])c1ccc(-c2nc3ccc(C4=N[C@H]5CCCC[C@H]5N4)cc3[nH]2)cc1`: the inhibition is 3% (inactive).
Consider `Oc1c(C=Nn2cnnc2)sc2ccccc12`, for which the inhibition was 0% (inactive).
As to `CC1CCC(C[C@@H](C(=O)N[C@@H](CCC(=O)N2CCCCC2)C(=O)Nc2nccs2)[C@H](C(C)C)N(O)C=O)CC1` (stereo partly drawn), the inhibition was 7% (inactive).
For `CCC[C@@H](C(=O)NCCc1cccc(OC)c1)N1C(=O)c2c(ccc(OC)c2OC)C1C(=O)Nc1c(C)cccc1C` (stereo partly drawn), the inhibition was 3% (inactive).
For `CN(C)c1nc(NCc2ccccc2)nc(NN=Cc2cc([N+](=O)[O-])ccc2O)n1`, the inhibition was -5% (inactive).
For the molecule `c1cc2nc(CCCCc3nc4ccc(C5=N[C@H]6CCCC[C@H]6N5)cc4[nH]3)[nH]c2cc1C1=N[C@H]2CCCC[C@H]2N1`, the inhibition is 6% (inactive).
On the same count and under the same terms, then `CCCCCC(C)C(C)c1cc(O)c2c(c1)OC(C)(C)CC2=Cc1ccncc1` (stereo not drawn), with 2% (inactive); and `CCCO[C@H](C(=O)OC)[C@@H](CC1Cc2ccccc2C1)C(=O)NCCC1=CCCCC1`, with 1% (inactive); and `O=C(NN=Cc1nc2ccccc2[nH]1)c1cccc([N+](=O)[O-])c1`, with 2% (inactive).
Regarding `O=C(/C=C/c1ccc(Cl)c(Cl)c1)NCCCCCN1CC[C@H](c2c[nH]c3ccccc23)[C@H](O)C1`, the inhibition was -5% (inactive).
For the molecule `ON=C1CCc2cc(-c3nc(-c4ccc(OCCN5CCCCC5)cc4)[nH]c3-c3ccncc3)ccc21`, the inhibition is 3% (inactive).
Still for that read-out and setting: as for `COc1ccc2nc(/N=C(/N)NC(=O)Nc3ccccc3)nc(C)c2c1`, the figure is -1% (inactive); as for `C=CC[C@H](C[C@H](O)[C@H](Cc1ccccc1)NC(=O)c1ccc(-n2cccn2)cc1)C(=O)NC1CCCCC1`, 1% (inactive).
As to `O=C(NC=Nc1cc([N+](=O)[O-])c(-c2ccncc2)n1-c1ccccc1)c1cccc(O)c1`, the inhibition was 4% (inactive).
For `C=CC[C@H](C[C@H](O)[C@H](Cc1ccccc1)NC(=O)c1ccc(-c2cccnn2)cc1)C(=O)NC1CCCCC1`, the inhibition was 4% (inactive).
On to `Cc1ccc(-c2cncc(-c3cc(NC4CCN(Cc5ccccc5)CC4)nc(-c4ccccc4)n3)c2)cc1`, for which the inhibition is -4% (inactive).
Same read-out and setting: then `CCn1c(C=Cc2cc(Br)ccc2O)nc2ccccc2c1=O`, with -5% (inactive); and `CN(Cc1cnc2nc(N)nc(N)c2n1)c1ccc(C(=O)N[C@H](CCC(=O)O)C(=O)O)cc1`, with -4% (inactive).
Same read-out and setting: then `CCN1CCN(c2cc(C)c3cc(NC(=O)c4ccc(C(C)(C)C)cc4)ccc3n2)CC1`, with -3% (inactive); and `Cc1cc(C)c2c(c1)C(=NO)CCN2`, with 7% (inactive).
Take `Cc1cc(-c2cc(-c3ccc(OCCN(C)C)cc3)[nH]c2-c2ccc3c(c2)CCC3=NO)ccn1`: the inhibition is -3% (inactive).
With `O=C(NC=Nc1cc([N+](=O)[O-])c(-c2cccnc2)n1-c1ccc(O)cc1)c1ccccc1`, the inhibition was 6% (inactive).
In the case of `O=[N+]([O-])c1cccc(-c2nc3ccc(C4=N[C@H]5CCCC[C@H]5N4)cc3[nH]2)c1`, the inhibition is -7% (inactive).
`CN(C)CCCOc1ccc(-c2nc(-c3ccc4c(c3)CCC4=NO)c(-c3ccncc3)[nH]2)cc1`: the inhibition was -3% (inactive).
Take `CN(C)C(=S)NN=Cc1cccc(O)c1O`: the inhibition is -2% (inactive).
Regarding `Nc1cc(C=Cc2ccc(O)cc2)nc2ccccc12`, the inhibition is 3% (inactive).
Still for that read-out and setting: as for `COc1ccc(Nc2nc(NN=Cc3ccc(O)cc3)nc(Nc3ccc([N+](=O)[O-])cc3)n2)cc1`, the figure is 0% (inactive).
With `O=[N+]([O-])c1ccc(Nc2nc(NN=Cc3cc(Cl)cc(Cl)c3O)nc(Nc3ccccc3)n2)cc1`, the inhibition is -6% (inactive).
Still for that read-out and setting: as for `CCOc1cc(C=Cc2nc3ccccc3c(=O)[nH]2)cc(Cl)c1O`, the figure is 2% (inactive).
With `CN(C)c1cc(NN=Cc2cc(Cl)ccc2O)nc(N(C)C)n1`, the inhibition is 0% (inactive).
For the molecule `CC(=NNC(N)=O)C1=C(O)C(c2ccccc2)N(C2CCCCC2)C1=O` (stereo not drawn), the inhibition is 0% (inactive).
Consider `ON=C1CCc2cc(-c3cc(-c4ccc(OC5CCNCC5)cc4)oc3-c3ccncc3)ccc21`, for which the inhibition was 3% (inactive).

System in another experiment: not listed separately
The experiment is described as follows: inhibition of 3D7 malaria parasite growth – strain 3D7 (AID 2306).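 Also: 0% = DMSO wells and 100% = chloroquine plus artemisinin control wells.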 The following applies: P. falciparum 3D7 erythrocytic growth, LDH absorbance, 72 h; at 2 µM; active compounds read high.
Consider `COc1cc(C=C(C2=NC(=O)CS2)c2nc3cccnc3n2C)ccc1O`, for which the growth inhibition was 89% (active).
For `Nc1ccc(-c2nc3cc(C4=N[C@H]5CCCC[C@H]5N4)ccc3o2)cc1[N+](=O)[O-]`, the growth inhibition was 95% (active).
As for `O=[N+]([O-])c1ccc(-c2nc3ccc(C4=N[C@H]5CCCC[C@H]5N4)cc3[nH]2)cc1`, the growth inhibition is 100% (active).
Take `Oc1c(C=Nn2cnnc2)sc2ccccc12`: the growth inhibition was 93% (active).
`CC1CCC(C[C@@H](C(=O)N[C@@H](CCC(=O)N2CCCCC2)C(=O)Nc2nccs2)[C@H](C(C)C)N(O)C=O)CC1` (stereo partly drawn): the growth inhibition was 87% (active).
For the molecule `CCC[C@@H](C(=O)NCCc1cccc(OC)c1)N1C(=O)c2c(ccc(OC)c2OC)C1C(=O)Nc1c(C)cccc1C` (stereo partly drawn), the growth inhibition is 94% (active).
Regarding `CN(C)c1nc(NCc2ccccc2)nc(NN=Cc2cc([N+](=O)[O-])ccc2O)n1`, the growth inhibition was 100% (active).
As to `c1cc2nc(CCCCc3nc4ccc(C5=N[C@H]6CCCC[C@H]6N5)cc4[nH]3)[nH]c2cc1C1=N[C@H]2CCCC[C@H]2N1`, the growth inhibition is 90% (active).
Consider `CCCCCC(C)C(C)c1cc(O)c2c(c1)OC(C)(C)CC2=Cc1ccncc1` (stereo not drawn), for which the growth inhibition is 100% (active).
On to `CCCO[C@H](C(=O)OC)[C@@H](CC1Cc2ccccc2C1)C(=O)NCCC1=CCCCC1`, for which the growth inhibition was 93% (active).
Turning to `O=C(NN=Cc1nc2ccccc2[nH]1)c1cccc([N+](=O)[O-])c1`, the growth inhibition was 99% (active).
On the same count and under the same terms, as for `O=C(/C=C/c1ccc(Cl)c(Cl)c1)NCCCCCN1CC[C@H](c2c[nH]c3ccccc23)[C@H](O)C1`, the figure is 96% (active); as for `ON=C1CCc2cc(-c3nc(-c4ccc(OCCN5CCCCC5)cc4)[nH]c3-c3ccncc3)ccc21`, 99% (active).
Consider `COc1ccc2nc(/N=C(/N)NC(=O)Nc3ccccc3)nc(C)c2c1`, for which the growth inhibition was 90% (active).
In the case of `C=CC[C@H](C[C@H](O)[C@H](Cc1ccccc1)NC(=O)c1ccc(-n2cccn2)cc1)C(=O)NC1CCCCC1`, the growth inhibition was 96% (active).
Regarding `O=C(NC=Nc1cc([N+](=O)[O-])c(-c2ccncc2)n1-c1ccccc1)c1cccc(O)c1`, the growth inhibition is 100% (active).
On to `C=CC[C@H](C[C@H](O)[C@H](Cc1ccccc1)NC(=O)c1ccc(-c2cccnn2)cc1)C(=O)NC1CCCCC1`, for which the growth inhibition was 83% (active).
In the case of `Cc1ccc(-c2cncc(-c3cc(NC4CCN(Cc5ccccc5)CC4)nc(-c4ccccc4)n3)c2)cc1`, the growth inhibition was 100% (active).
As to `CCn1c(C=Cc2cc(Br)ccc2O)nc2ccccc2c1=O`, the growth inhibition is 95% (active).
Consider `CN(Cc1cnc2nc(N)nc(N)c2n1)c1ccc(C(=O)N[C@H](CCC(=O)O)C(=O)O)cc1`, for which the growth inhibition was 92% (active).
As for `CCN1CCN(c2cc(C)c3cc(NC(=O)c4ccc(C(C)(C)C)cc4)ccc3n2)CC1`, the growth inhibition was 85% (active).
For `Cc1cc(C)c2c(c1)C(=NO)CCN2`, the growth inhibition was 94% (active).
Consider `Cc1cc(-c2cc(-c3ccc(OCCN(C)C)cc3)[nH]c2-c2ccc3c(c2)CCC3=NO)ccn1`, for which the growth inhibition is 100% (active).
Take `O=C(NC=Nc1cc([N+](=O)[O-])c(-c2cccnc2)n1-c1ccc(O)cc1)c1ccccc1`: the growth inhibition is 102% (active).
In the case of `O=[N+]([O-])c1cccc(-c2nc3ccc(C4=N[C@H]5CCCC[C@H]5N4)cc3[nH]2)c1`, the growth inhibition is 101% (active).
In the case of `CN(C)CCCOc1ccc(-c2nc(-c3ccc4c(c3)CCC4=NO)c(-c3ccncc3)[nH]2)cc1`, the growth inhibition is 96% (active).
For the molecule `CN(C)C(=S)NN=Cc1cccc(O)c1O`, the growth inhibition is 91% (active).
Still for that read-out and setting: then `Nc1cc(C=Cc2ccc(O)cc2)nc2ccccc12`, with 100% (active); and `COc1ccc(Nc2nc(NN=Cc3ccc(O)cc3)nc(Nc3ccc([N+](=O)[O-])cc3)n2)cc1`, with 93% (active); and `O=[N+]([O-])c1ccc(Nc2nc(NN=Cc3cc(Cl)cc(Cl)c3O)nc(Nc3ccccc3)n2)cc1`, with 100% (active).
On to `CCOc1cc(C=Cc2nc3ccccc3c(=O)[nH]2)cc(Cl)c1O`, for which the growth inhibition was 83% (active).
`CN(C)c1cc(NN=Cc2cc(Cl)ccc2O)nc(N(C)C)n1`: the growth inhibition was 98% (active).
As to `CC(=NNC(N)=O)C1=C(O)C(c2ccccc2)N(C2CCCCC2)C1=O` (stereo not drawn), the growth inhibition is 93% (active).
For `ON=C1CCc2cc(-c3cc(-c4ccc(OC5CCNCC5)cc4)oc3-c3ccncc3)ccc21`, the growth inhibition is 101% (active).
